The record followed here is ChEMBL document CHEMBL4513141, “CO-ADD screening of NIH (USA) - Clinical Collection” (2021).

Results with a measured potency or affinity are listed apart.

One experiment relates to Staphylococcus aureus. The note with it: Concentration 20 uM; ASSAY_TEST Inhibition of Bacterial Growth; detection method Absorption (OD600); MEDIA CAMHB; plate type 384well; NBS; CORNING #3640; time 18 hr.
Another experiment has as its system Escherichia coli. The note with it: Concentration 20 uM; ASSAY_TEST Inhibition of Bacterial Growth; detection method Absorption (OD600); MEDIA CAMHB; plate type 384well; NBS; CORNING #3640; time 18 hr.

As to `NS(=O)(=O)c1cc(C2(O)NC(=O)c3ccccc32)ccc1Cl` (stereo not given) [CHLORTHALIDONE], the Inhibition is reported as 15.62% with Staphylococcus aureus and -0.28% in the experiment on Escherichia coli.

For `CN1[C@@H](CC(=O)c2ccccc2)CCC[C@H]1C[C@H](O)c1ccccc1.Cl` [LOBELINE HYDROCHLORIDE], the Inhibition is listed as 13.97% in the experiment with Staphylococcus aureus and -0.94% in the experiment on Escherichia coli.

Regarding `c1ccc2c3c([nH]c2c1)CNCC3` [TRYPTOLINE], the figures for the Inhibition in the experiment with Staphylococcus aureus and in the experiment on Escherichia coli were 7.42% and 3.55%, respectively.

Consider `Cl.NCC(O)c1ccc(O)c(O)c1` (stereo not given), for which the Inhibition with Staphylococcus aureus turned out to be 10.44%; in the experiment with Escherichia coli, 0.24%.

`Cl.O=C1CC2(CCCC2)CC(=O)N1CCCCN1CCN(c2ncccn2)CC1` [BUSPIRONE HYDROCHLORIDE]: the Inhibition in the experiment with Staphylococcus aureus is on record as 17.44%; in the experiment with Escherichia coli, 4.5%.

In the case of `CNCC(O)c1ccc(O)cc1` (stereo not given) [OXEDRINE], the Inhibition with Staphylococcus aureus is recorded as -16.09%; in the experiment on Escherichia coli, 6.6%.

As to `Fc1ccc([C@@H]2CCNC[C@H]2COc2ccc3c(c2)OCO3)cc1.O=C(O)/C=C\C(=O)O`, the Inhibition in the experiment on Staphylococcus aureus is listed as 0.49%; in the experiment with Escherichia coli, 6.75%.

For the compound `C=C(C)CN1CC[C@]23c4c5ccc(O)c4O[C@H]2c2[nH]c4ccccc4c2C[C@@]3(O)C1C5.Cl.O`, the Inhibition in the experiment on Staphylococcus aureus is 1.35%; in the experiment with Escherichia coli, 1.94%.

Regarding `CN1CCC[C@H]1c1cccnc1` [NICOTINE], the Inhibition is -15.48% in the experiment with Staphylococcus aureus and 6.98% in the experiment on Escherichia coli.

Take `CCCC(C)(COC(N)=O)COC(=O)NC(C)C` (stereo not given) [CARISOPRODOL]: the values for the Inhibition in the experiment with Staphylococcus aureus and with Escherichia coli were -20.34% and 4.18%, respectively.

As for `Cl.N=C(N)NC(=O)c1nc(Cl)c(N)nc1N.O.O` [AMILORIDE HYDROCHLORIDE], the Inhibition worked out at 11.17% in the experiment on Staphylococcus aureus and 2.12% in the experiment on Escherichia coli.

As for `CN/C(=N\CCSCc1nc[nH]c1C)NC#N` [CIMETIDINE], the Inhibition in the experiment on Staphylococcus aureus was 12.6%; in the experiment with Escherichia coli it was -4.2%.

With `O=C(O[C@@H]1Cc2c(O)cc(O)cc2O[C@@H]1c1cc(O)c(O)c(O)c1)c1cc(O)c(O)c(O)c1` [EPIGALOCATECHIN GALLATE], the Inhibition in the experiment on Staphylococcus aureus is 13.39%; in the experiment with Escherichia coli, 5.85%.

As to `CN1[C@@H]2CC[C@H]1CC(OC(=O)C(CO)c1ccccc1)C2` (stereo not given in full), the Inhibition is 1.53% with Staphylococcus aureus and -5.78% in the experiment with Escherichia coli.

For `CC(C)(C)NCC(O)c1cc(O)cc(O)c1.O=S(=O)(O)O` (stereo not given), the figures for the Inhibition in the experiment on Staphylococcus aureus and with Escherichia coli were 5.47% and 5.21%, respectively.

As to `C[C@]12CC[C@H]3[C@@H](CCC4=CC(=O)CC[C@@]43C)[C@@H]1CC[C@@H]2O` [TESTOSTERONE], the Inhibition in the experiment with Staphylococcus aureus was -3.69%; in the experiment with Escherichia coli, -8.96%.

Take `C=C(C)[C@@H]1[C@H]2OC(=O)[C@@H]1[C@]1(O)C[C@H]3O[C@]34C(=O)O[C@H]2[C@]14C.CC(C)(O)[C@@H]1[C@H]2OC(=O)[C@@H]1[C@]1(O)C[C@H]3O[C@]34C(=O)O[C@H]2[C@]14C`: the Inhibition in the experiment with Staphylococcus aureus worked out at 10.5%; in the experiment on Escherichia coli, 5.19%.

Take `CN1C(=O)COc2c(C(=O)NC3CN4CCC3CC4)cc(Cl)cc21.Cl` (stereo not given): the results for the Inhibition in the experiment with Staphylococcus aureus and in the experiment with Escherichia coli were 14.32% and 3.95%, respectively.

As for `C=C1C[C@@H]2[C@H](CC[C@]3(C)C(=O)CC[C@@H]23)[C@@]2(C)C=CC(=O)C=C12` [EXEMESTANE], the Inhibition is reported as 13.66% in the experiment with Staphylococcus aureus and -6.95% in the experiment with Escherichia coli.

Consider `C#C[C@]1(O)CC[C@H]2[C@@H]3CCC4=CC(=O)CC[C@@H]4[C@H]3CC[C@@]21C` [NORETHINDRONE], for which the Inhibition is -0.74% with Staphylococcus aureus and 4.04% with Escherichia coli.

Consider `COc1ccc(C(CN(C)C)C2(O)CCCCC2)cc1.Cl` (stereo not given) [VENLAFAXINE HYDROCHLORIDE], for which the Inhibition was found to be 5.17% with Staphylococcus aureus and 7.16% in the experiment on Escherichia coli.

As to `O=C1Nc2ccc(Cl)cc2C(c2ccccc2Cl)=NC1O` (stereo not given) [LORAZEPAM], the Inhibition with Staphylococcus aureus is -3.94%; in the experiment on Escherichia coli it was 2.56%.

In the case of `CC(C)c1cccc(C(C)C)c1O` [PROPOFOL], the Inhibition in the experiment on Staphylococcus aureus is reported as -2.39%; in the experiment on Escherichia coli, -13.59%.

`COc1ccc(CCN)cc1OC`: the Inhibition in the experiment with Staphylococcus aureus is given as 8.89%; with Escherichia coli it was -3.33%.

As to `CNC1=Nc2ccc(Cl)cc2C(c2ccccc2)=[N+]([O-])C1` [CHLORDIAZEPOXIDE], the Inhibition in the experiment on Staphylococcus aureus worked out at 15.47%; with Escherichia coli, 3.48%.

For `CN1CCN(C(=O)O[C@H]2c3nccnc3C(=O)N2c2ccc(Cl)cn2)CC1` [ESZOPICLONE], the Inhibition with Staphylococcus aureus is listed as -7.93%; with Escherichia coli it was -0.26%.

In the case of `Cc1ncc2n1-c1ccc(Cl)cc1C(c1ccccc1F)=NC2.Cl` [MIDAZOLAM HYDROCHLORIDE], the Inhibition with Staphylococcus aureus is given as -27.39%; in the experiment with Escherichia coli, 7.58%.

For `Cl.O=C1c2cccc3c2[C@H](CCC3)CN1[C@@H]1CN2CCC1CC2` [PALONOSETRON HYDROCHLORIDE], the Inhibition was found to be 8.38% in the experiment on Staphylococcus aureus and 4.34% in the experiment on Escherichia coli.

For `CC(=O)OC1C([N+]2(C)CCCCC2)C[C@H]2C3CC[C@H]4C[C@H](OC(C)=O)C([N+]5(C)CCCCC5)CC4(C)[C@H]3CCC12C.[Br-].[Br-]` (stereo not given in full), the results for the Inhibition in the experiment with Staphylococcus aureus and in the experiment on Escherichia coli were 8.65% and 6.22%, respectively.

Regarding `Cl.FC(F)(F)c1cccc(N2CCNCC2)c1` [N- (3-TRIFLUOROMETHYLPHENYL)PIPERAZINE HYDROCHLORIDE (TFMPP)], the Inhibition was -3.1% in the experiment with Staphylococcus aureus and 6.36% in the experiment on Escherichia coli.
